Values without a mark were called inactive. No rule for the calls is given here.

The values that follow come from PubChem BioAssay AID504400 (The Scripps Research Institute Molecular Screening Center, 2011).

The test system of this experiment is Phorbol Ester. Put plainly: CYP450 and receptor off-target profile – biochemical, Ricerca HitProfilingScreen, selectivity assay for S1P4 agonist project, late-stage follow-up (AID 504400). Particulars: Ricerca radioligand binding/enzyme panel plus CYP450, at 10 µM, stronger effect = higher value.

With `Clc1ccc(OCCOc2ccc(Br)nc2Br)c(Cl)c1`, the inhibition (as a rule, the share of the control response that was lost under treatment) is 4%.
